Source: PubChem BioAssay
LMNA splice mod – changes lamin A minigene splicing in HeLa cells | HeLa LMNA splicing GFP/RFP minigene ratio, 48 h | 0.01% of 200,000 active | Potency, µM (doses to about 46.1 µM), most hits filed as inhibitors | AID 1487; active means well fitted inhibition curve with a large enough effect in the signal ratio, with a control signal flat, not every such curve was filed as active; inconclusive means small, poorly fitted or top-dose-only effect, or effect the other way, or a change in a side signal; the % refers to the signal ratio
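S3 HeLa stable clones carrying a lamin A-EGFP splicing minigene plus DsRed2 were seeded at 600 cells/well in Opti-MEM with 2% FBS, pin-dosed and incubated 48 h at 37°C. Acumen cytometry (488 nm) gave the GFP/RFP total-intensity ratio.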
HPGD inh – blocks human HPGD enzyme activity; purified HPGD, NADH fluorescence kinetic, PGE2 substrate; Potency, µM, hits mostly inhibitors; 4.3% of 150,000 active
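NADH formation kinetics: reaction with 30 uM PGE2 and 1 mM NAD+ (final), 20 nM enzyme, Tris-HCl pH 8 with Tween 20, after 15 min compound preincubation at room temperature. Fluorescence change, last versus first of five reads.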
ALDH1A1 inh – blocks purified human ALDH1A1 activity; AID 1030; 7.3% of 220,000 active; Potency, µM (titrated, usually from 75.3 µM), actives largely listed as inhibitors; Purified ALDH1A1, NADH fluorescence, propionaldehyde substrate; P00352
PNC inhibitor – inhibitors of perinucleolar compartment assembly; PC3M PTB-GFP, PNC prevalence imaging, 16 h; stronger effect = lower value; activity change (PNC), negative = inhibition, % at 10 µM; 3.1% of 140,000 active;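 active means readout at or below -70, meaning at least 70% loss of cells showing the perinucleolar compartment, a nuclear body marking cancer cells; inconclusive means readout between -30 and a set limit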
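Compounds are pinned in duplicate onto adhered PC3M cells stably expressing GFP-tagged PTB and incubated 16 h at 37 C. Cells are then fixed, nuclei stained with Hoechst, and PNC-positive cells counted.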
ALOX12 inhib – blocks human 12-lipoxygenase activity | P18054 | purified 12-hLO, xylenol orange hydroperoxide absorbance | Potency, µM (highest dose often 57.1 µM), hits mostly inhibitors | 0.12% of 150,000 active | AID 1452; active means well fitted inhibition curve with a large enough effect; inconclusive means small, poorly fitted or top-dose-only effect; further: nearly all actives have a fitted effect of over 55% in size
Target sequence (P18054 whole entry, looked up): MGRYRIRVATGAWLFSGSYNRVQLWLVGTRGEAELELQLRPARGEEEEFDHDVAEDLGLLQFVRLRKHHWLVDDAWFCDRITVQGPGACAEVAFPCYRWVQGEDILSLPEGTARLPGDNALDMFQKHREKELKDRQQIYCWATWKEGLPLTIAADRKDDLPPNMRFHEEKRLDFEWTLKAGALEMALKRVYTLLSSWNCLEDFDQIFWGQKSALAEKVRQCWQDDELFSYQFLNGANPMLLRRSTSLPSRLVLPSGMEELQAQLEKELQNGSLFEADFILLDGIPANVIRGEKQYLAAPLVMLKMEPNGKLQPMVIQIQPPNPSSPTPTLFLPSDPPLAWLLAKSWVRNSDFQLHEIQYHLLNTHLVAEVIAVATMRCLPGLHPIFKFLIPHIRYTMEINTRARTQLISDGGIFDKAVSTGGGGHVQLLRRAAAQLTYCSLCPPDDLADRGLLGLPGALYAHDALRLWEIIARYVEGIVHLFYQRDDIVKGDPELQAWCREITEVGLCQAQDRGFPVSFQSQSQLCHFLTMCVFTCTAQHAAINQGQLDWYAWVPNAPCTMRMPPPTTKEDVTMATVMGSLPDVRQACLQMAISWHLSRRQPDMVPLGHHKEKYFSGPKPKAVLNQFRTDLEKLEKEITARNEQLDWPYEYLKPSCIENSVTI
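Purified human 12hLO (150 nM), preincubated 15 min with compound, then 40 uM arachidonic acid for 30 min, room temperature, Hepes pH 7.0 with 0.01% Triton X-100. Hydroperoxide detected by ferrous iron/xylenol orange; 573/405 nm absorbance ratio gives reaction progress.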
A number is an active result; 0 = inactive; ? = inconclusive; - = not tested or not shown; [ ] = remark or other dose. In the library only some 10% were active in any assay of this set; here they are far more common. Unless noted, the call rests on the fitted dose curve; in most records, active means well fitted inhibition curve with a large enough effect (not every such curve was filed as active); inconclusive means small, poorly fitted or top-dose-only effect, or another doubt; inactive means no such curve, though single readings can be large or run the other way.

SMILES	LMNA splice mod	HPGD inh	ALDH1A1 inh	PNC inhibitor	ALOX12 inhib
COc1ccc(CNC(=S)Nc2ccc(S(N)(=O)=O)cc2)cc1	-	-	28µM	-	-
O=C(CSc1nnc2c(n1)[nH]c1ccccc12)Nc1ccc2c(c1)OCO2	?	?	?	?	0
CC(C(=O)Nc1cccnc1)N1C(=O)C2C3C=CC(C3)C2C1=O (configuration not stated)	0	0	20µM	0	0
C=CCNC(=O)/C(=C\C=C\c1ccccc1)NC(=O)c1ccc(OCCCC)cc1	0	0	0	-105	0
N[C@@H](CSCc1ccc(I)cc1)C(=O)O	-	0	0[13.5 µM]	-	0[11.4 µM]
CCCOc1cc(N)ccc1C(=O)OCCN(CC)CC	?	0	0	-	0
CCOC(=O)CSc1nc(C(C)C)nc2ccccc12	0	0	0	0	0
CCOC(=O)Nc1cc(Br)c2c(c1)OCCO2	0	14µM	0	0	0
Cc1nnc(NC(=O)CSCc2ccccc2)s1	0	0	0	-106	0
N#Cc1cc2c([nH]c1=S)CCCC2	0	14.1µM	8.91µM	0	0
CCN(CC)S(=O)(=O)c1ccc(NS(=O)(=O)c2ccc(F)cc2)cc1	?	0	13µM	0	0
COc1cccc(C(=O)Nc2cccc(-c3nnc(-c4ccco4)o3)c2)c1	?	20µM	?	0	0
O=C(Cc1coc2cc3c(cc12)CCC3)NC1CCCCCCC1	?	14.1µM	0	0	0
COc1ccc(-c2nc3sc(CCNC(=O)C(=O)Nc4ccc(C)c(F)c4)c(C)n3n2)cc1	0	-	-	-	-
COc1ccc2c(Cc3c4ccccc4cc4ccccc34)cncc2c1O	-	0	0[13.5 µM]	-	0[11.4 µM]
Cc1cccc(N2CCN(C(=O)Cn3c(=O)c4cccn4c4ccc(F)cc43)CC2C)c1 (configuration not stated)	0	-	-	-	-
CCOc1ccccc1CNC(=O)c1cc2oc3ccccc3c2n1C	?	?	?	0	0
COc1ccc(-n2c(Cc3cccn3C)nnc2SCC(=O)Nc2ccc(C(C)=O)cc2)cc1	0	0	8.9µM	0	0
COc1ccc(CCNC(=O)Cn2cc(S(=O)(=O)Cc3ccccc3Cl)c3ccccc32)cc1OC	0	-	-	-	-
O=C(c1cccc2ccccc12)C1CCCN(C(=O)CCCn2cncn2)C1 (configuration not stated)	0	-	10µM	-	-
CCC(CC)n1[nH]c(=O)c2c(C)cc(C)nc21	0	0	0	-82	0
CC(C)c1ccc(NC(=O)C2CCCN(S(=O)(=O)c3cnc[nH]3)C2)cc1 (configuration not stated)	0	0	0	0	0
COc1cccc(C(=O)NC(=S)Nc2ccc(N3CCCC3)cc2)c1	0	0	9.5µM	0	16µM
O=C(NCc1ccco1)c1cc2nc(-c3ccc4c(c3)OCO4)cc(C(F)(F)F)n2n1	?	?	?	?	0
CC(NC(=O)Nc1ccc([N+](=O)[O-])cc1)C(c1ccccc1)N1CCOCC1 (configuration not stated)	0	-	2.5µM	-	-
SMILES	LMNA splice mod	HPGD inh	ALDH1A1 inh	PNC inhibitor	ALOX12 inhib
N#Cc1ccccc1Cn1c(SCC(=O)NCc2ccccc2)nc2ccccc21	0	-	-	-	-
CN(C)c1ncc2nc(-c3cc(F)cc(F)c3)c(=O)n(-c3ccccc3)c2n1	0	-	0	-	-
S=C(Nc1ccccc1)N1CCCCCCC1	0	-	0	-	-
COc1ccccc1N1CCN(Cc2cc(=O)n3ccsc3n2)CC1	?	0	0	0	0
O=C(CCCc1nc2ccccc2s1)NCc1ccccc1F	0	32µM	?	0	0
Cc1ccc(-n2c(-c3ccco3)n[nH]c2=S)cc1	-	-	0	-	-
Oc1ccc(N2CCN(C(c3ccccn3)c3nnnn3C3CCCC3)CC2)cc1 (configuration not stated)	0	0	25µM	0	0
O=C(CSc1nc2ccccc2[nH]1)c1ccc2c(c1)OCO2	0	0	28.2µM	?	0
COCC(=O)Nc1nc2ccccc2s1	0	0	0	0	0
O=C(Nc1nnc(-c2ccncc2)o1)c1cccc(N2C(=O)CCC2=O)c1	-	-	0	-	-
CC(=O)c1ccc(Oc2ncnc3sccc23)c(CN2CCOCC2)c1	0	25µM	?	0	0
Cc1ccc(-n2nc(C(=O)N3CCC(C)CC3)c(=O)n(C)c2=O)cc1	0	-	-	-	-
N#C/C(=C(/O)COc1ccccc1)c1nnc2n1CCCCC2	-	-	7.9µM	-	-
CO[C@H]1COC(=O)[C@H](C)NC(=O)[C@@H](C)COC(=O)C/C=C\[C@@H]1C	-	-	0[13.5 µM]	-	-
O=c1cc(-c2ccccc2F)oc2ccccc12	0	13µM	0	0	0
CN(C)c1ccc(CNC(=O)c2sc3ncccc3c2-n2cccc2)cc1	0	-	-	-	-
CCc1ccccc1N(C)C(=O)Nc1cn(CC(C)C)c(=O)c2ccccc12	0	-	-	-	-
O=C(NNC(=S)Nc1cccc2ccccc12)c1cccc(Br)c1	0	0	4.5µM	?	?
O=C(/C=C/c1ccc(-c2ccccc2[N+](=O)[O-])o1)c1ccc(F)cc1	?	?	0	0	0
C/C(CC(=O)Nc1ccc2c(c1)OCO2)=N\NC(=O)C(c1ccccc1)c1ccccc1	0	0	3.2µM	0	0
COc1ccc(/C(=C\C(=O)O)c2nccc3cc(OC)c(OC)cc23)cc1OC	-	0	0	-	-
CCc1ccc(-c2nc(-c3ccncc3)no2)cc1	?	0	0	0	0
COc1ccc(C2C(C(=O)N3CCCC3)c3cc(OC)c(OC)cc3C(=O)N2C)cc1 (configuration not stated)	0	0	0	0	0
CCCCC/C=C\C/C=C\CCCCCCCC(=O)NC(C)C(=O)O (configuration not stated)	-	0	0	-	0
c1cc(CNC23CC4CC(CC(C4)C2)C3)ccn1	0	-	0	-	-
SMILES	LMNA splice mod	HPGD inh	ALDH1A1 inh	PNC inhibitor	ALOX12 inhib
COc1cccc(C(=O)NC(=S)Nc2ccc(N(C)C)cc2)c1	?	0	10µM	0	?
O=C(CSc1nc2ncccc2[nH]1)c1cccc([N+](=O)[O-])c1	?	?	8.9µM	-113	0
C/C=C1\C(=O)C[C@H]2[C@@H]3CCC4=CC(=O)CC[C@]4(C)[C@H]3CC[C@]12C	-	0	?	-	0
O=c1cc(-c2ccc(O)cc2)oc2cc(OC3OC(CO)C(O)C(O)[C@H]3O[C@@H]3OC[C@@](O)(CO)C3O)cc(O)c12 (some centres not stated)	0	0	0	-	0
O=C(CN1CCOCC1)Nc1ccccc1Sc1ccccc1	0	0	0	0	0
C#CCCCO/N=C1/C[C@@H](O)[C@@H](O)[C@@H]2[C@@H]3C(=O)N(C4CCCCC4)C(=O)[C@H]3CC[C@H]12	-	-	0[13.5 µM]	-	-
O=C(COc1ccc(Br)cc1Cl)Nn1cnnc1	-	-	0	-	-
CCOC(=O)C(CC)Sc1nc2c(c(=O)[nH]c(=O)n2C)n1CCc1ccccc1 (configuration not stated)	0	22µM	11µM	0	0
